These results are taken from ChEMBL document CHEMBL1961873, “Compounds: GSK PKIS; Assays: Nanosyn kinase panel” (2012).
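Also: values are the mean percent inhibition of FGFR1 across replicate measurements.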

The target in the assay is Fibroblast growth factor receptor 1 (Homo sapiens) (UniProt P11362). The note with it: at 1 µM.
Sequence of Fibroblast growth factor receptor 1 (Homo sapiens) (P11362 22-822 limits assumed): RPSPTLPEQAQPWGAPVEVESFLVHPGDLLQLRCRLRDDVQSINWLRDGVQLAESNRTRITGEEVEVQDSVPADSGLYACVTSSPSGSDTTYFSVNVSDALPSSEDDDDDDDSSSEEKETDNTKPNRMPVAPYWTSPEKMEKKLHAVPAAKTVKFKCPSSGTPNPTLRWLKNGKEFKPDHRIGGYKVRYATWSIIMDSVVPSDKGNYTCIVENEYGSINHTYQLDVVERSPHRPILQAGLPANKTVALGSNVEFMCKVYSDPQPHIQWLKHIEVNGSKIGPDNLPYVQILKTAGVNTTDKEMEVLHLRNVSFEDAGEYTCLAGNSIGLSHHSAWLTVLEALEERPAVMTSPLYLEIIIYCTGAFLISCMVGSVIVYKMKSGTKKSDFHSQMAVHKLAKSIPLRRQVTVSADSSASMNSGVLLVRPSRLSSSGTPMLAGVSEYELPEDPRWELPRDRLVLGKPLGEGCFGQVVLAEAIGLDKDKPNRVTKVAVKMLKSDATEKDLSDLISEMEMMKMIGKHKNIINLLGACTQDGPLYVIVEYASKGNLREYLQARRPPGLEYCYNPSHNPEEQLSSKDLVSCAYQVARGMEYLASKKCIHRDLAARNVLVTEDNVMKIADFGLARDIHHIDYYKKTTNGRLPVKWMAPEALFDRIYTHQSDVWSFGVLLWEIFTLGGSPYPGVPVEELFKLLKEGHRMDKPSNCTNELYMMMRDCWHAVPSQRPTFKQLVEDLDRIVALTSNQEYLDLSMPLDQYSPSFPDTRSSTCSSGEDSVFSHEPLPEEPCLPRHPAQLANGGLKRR
What is called inhibition is the change of the read-out against control, counted positive when it falls. For `NS(=O)(=O)c1cccc(-c2cc3ccncc3cc2OCc2ccccc2)c1`, the inhibition was determined as 10.7%.
Next, `COc1cc2ncnc(Nc3ccc4c(cnn4Cc4ccccc4)c3)c2cc1OC`: 3.82%.
In the case of `Cc1ccc2c(c1)/C(=N/Nc1ccc(S(N)(=O)=O)cc1)C(=O)N2`, the inhibition amounted to 4.71%.
Next, `FC(F)(F)c1ccc(-c2nn3ncccc3c2-c2ccnc(Nc3ccc4c(c3)OCCO4)n2)cc1`: 6.28%.
Next, `CCCN1CCCC(c2ccc(Nc3nc(Nc4cc(F)ccc4C(N)=O)c4cc[nH]c4n3)c(OC)c2)C1` (stereo not drawn): 3.44%; `COc1cccc(-n2ncc3c(N/N=C/c4ccc(C)cc4)ncnc32)c1`: 17.7%.
Next, `[O-][S+]1CCN(Cc2ccc(-c3ccc4ncnc(Nc5ccc(OCc6ccccc6)c(Cl)c5)c4c3)o2)CC1`: 1.21%; `Cc1cc(Cl)cc2c1NC(=O)C2=NNc1ccc(S(N)(=O)=O)cc1`: 2.77%.
Take `COc1ccc(-c2nn3ncccc3c2-c2ccnc(Nc3cccc(C(F)(F)F)c3)n2)cc1`: the inhibition is -1.86%.
Regarding `N#Cc1cccc(Nc2nccc(-c3cnn4ncccc34)n2)c1`, the inhibition was found to be 8.94%.
Next, `Cc1ccc2c(-c3ccnc(Nc4cccc(C(F)(F)F)c4)n3)c(-c3ccccc3)nn2n1`: 8.78%; `Cc1ccc(O)cc1Nc1ccnc2ccc(S(C)(=O)=O)cc12`: 8.34%.
Next, `Cc1ccc(Nc2ccnc(Nc3cccc(C(N)=O)c3)n2)cc1O`: 34.8%.
On to `O=C1Nc2ccc(-c3cccnc3)cc2C1=Cc1cc(Br)c(O)c(Br)c1`, for which the inhibition was 1.74%.
Take `COC(=O)Nc1nc2cc(Oc3ccc(NC(=O)Nc4cccc(Br)c4)cc3)ccc2[nH]1`: the inhibition is 0.5%.
Next, `Cc1cc(O)cc(C)c1/C=C/c1cncc(C(=O)N(C)C)c1`: 1.65%; `COc1ccc2ncnc(Nc3ccc(OCc4ccccc4)cc3)c2c1`: -1.53%.
With `CS(=O)(=O)Nc1cccc(-c2ccc3c(NC(=O)C4CC4)n[nH]c3c2)c1`, the inhibition was found to be 0.55%.
`COc1cc2ncnc(Nc3ccc(C)c(O)c3)c2cc1OC`: the inhibition was 17.2%.
On to `COc1cccc(-n2ncc3c(N/N=C/c4ccc(S(C)(=O)=O)cc4)ncnc32)c1`, for which the inhibition amounted to 0.92%.
For the molecule `Cc1nc(-c2ccccc2)n2nc(NCCCN3CCOCC3)ncc12`, the inhibition is -3.57%.
For `Nc1nccc(C#Cc2cncnc2Nc2ccc(OCc3cccc(F)c3)c(Cl)c2)n1`, the inhibition is 4.02%.
Then `N#Cc1c(NC(=O)c2ccccc2F)sc2c1CCCC2`, with -0.77%; and `CC(C)c1ccc(Nc2nccc(-c3cnn4ncccc34)n2)cc1`, with 4.17%.
Then `NS(=O)(=O)c1ccc(NC=C2C(=O)Nc3ccc4ncsc4c32)cc1`, with 41.9%; and `CN(c1ccc(NC(=O)Nc2ccc(OC(F)(F)F)cc2)cc1)c1ccnc(Nc2cccc(S(N)(=O)=O)c2)n1`, with 20.3%; and `COc1cc(/C=N/Nc2ncnc3c2cnn3C(C)C)ccc1O`, with 2.77%.
Next, `NC(=O)c1cccc(Nc2nccc(Nc3cccc(F)c3)n2)c1`: 10.2%; `Nc1ccc(C#Cc2cncnc2Nc2ccc(OCc3cccc(F)c3)c(Cl)c2)cc1`: 4.37%; `O=C(Nc1ccc(Oc2ccc3[nH]c(NC(=O)c4ccco4)nc3c2)cc1)Nc1cc(C(F)(F)F)ccc1F`: 9.84%.
Consider `CC(C)c1ccc2c(c1)NC(=O)/C2=N/Nc1ccc(S(N)(=O)=O)cc1`, for which the inhibition was -0.01%.
Then `c1ccc(Cc2nc3ccc(Nc4ncnc5ccccc45)cc3[nH]2)cc1`, with 1.67%; and `CCOc1nccc2c1nc(-c1nonc1N)n2CC`, with 7.51%.
